Source: PubChem BioAssay
Pf growth 96h – P. falciparum growth inhibition at 96 hour, primary screen for plastid delayed-death inhibitors | P. falciparum luciferase reporter growth, 96 h | Potency, µM (top dose mostly 28.7 µM), most hits filed as inhibitors | hit rate 6.9% among 320,000 | AID 504834
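Cell-based qHTS: luciferase-tagged P. falciparum in erythrocytes (2% hematocrit, 0.05% parasitemia final) incubated with compounds for 96 hours, 37 C, 5% CO2; luciferase detection reagent then added and luminescence measured.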
Sm TGR block – S. mansoni TGR enzyme inhibition; purified TGR, DTNB reduction, TNB absorbance 405 nm; Potency, µM (titrated, usually from 114 µM), actives largely listed as inhibitors; hit rate 3% among 360,000; AID 485364; note: nearly all actives have a fitted effect of over 60% in size
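TGR 20 nM + NADPH 100 uM (dispensed conc.), cpd preinc 15 min RT; start with NADPH (500 uM addition) then DTNB (15 mM addition). Kinetic TNB absorbance, 405 nm filter. Four-parameter Hill fit across titration.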
Pf growth 48h – P. falciparum growth inhibition at 48 hours (one generation); P. falciparum luciferase growth in erythrocytes, 48 h; Potency, µM (top dose mostly 28.7 µM), usual class: inhibitors; hit rate 5.9% among 310,000
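Cell-based growth assay: transgenic P. falciparum expressing firefly luciferase, cultured in red cells within RPMI 1640 containing 0.5% w/v Albumax, 24 mM bicarbonate and gentamycin. A drop in luciferase activity indicates inhibition.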
Giardia FBPA inh – blocks Giardia fructose-bisphosphate aldolase activity. AID 2451. hit rate 0.71% among 290,000. purified Giardia FBPA. A8B2U2. Potency, µM (doses to about 59.6 µM), most hits filed as inhibitors; note: nearly all actives have a fitted effect of over 55% in size
Target sequence (A8B2U2 whole entry, looked up): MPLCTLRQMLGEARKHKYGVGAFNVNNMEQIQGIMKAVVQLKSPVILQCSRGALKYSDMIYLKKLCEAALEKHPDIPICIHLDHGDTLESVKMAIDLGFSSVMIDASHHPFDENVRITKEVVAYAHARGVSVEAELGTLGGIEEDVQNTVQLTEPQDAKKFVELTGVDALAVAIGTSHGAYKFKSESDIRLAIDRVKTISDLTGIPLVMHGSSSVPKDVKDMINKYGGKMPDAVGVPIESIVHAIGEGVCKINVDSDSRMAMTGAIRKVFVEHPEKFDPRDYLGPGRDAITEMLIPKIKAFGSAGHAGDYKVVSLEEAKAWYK
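Giardia FBPA (40 nM reagent) was preincubated 10 min at RT with compound (up to 57.5 uM final), then substrate plus GAPDH/TPI/NAD/arsenate coupling system with diaphorase/resazurin was added; resorufin fluorescence (525/598 nm) was read after 20 min.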
HCMV antiviral – inhibitors of human cytomegalovirus; HFF cells, HCMV-luciferase reporter, 72 h; active compounds read low; activity change, negative = inhibition, % at 57.5 µM; hit rate 4.5% among 410,000; AID 1259415; in the data active = activity change below about -60%; inconclusive = no clear call, values can overlap the other calls; inactive = above about -39%
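Human foreskin fibroblasts infected with luciferase-reporter HCMV at MOI 1 PFU/cell, compounds at two doses. Luciferase measured 72 h post infection; normalized to buffer-only basal and Salinomycin (10uM) controls.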
Of the large screens only hits and unclear results are named; the others gave an inactive call. Most compounds without a hit are left out; they make up all but 14% or so of the library. Unless noted, calls come from the whole dose curve; as a rule, active = well fitted curve in the direction sought with a large enough effect; inconclusive = small, poorly fitted or top-dose-only effect, or another doubt; inactive = no such curve, though single readings can be large; an effect the other way counts as inactive or inconclusive.

COCCCn1c(N)c(C(=O)OCCOC)c2nc3ccccc3nc21	Pf growth 96h inconclusive, Giardia FBPA inh inconclusive
Cc1cccc(OCCC(=O)NCC(=O)Nc2cccc(C)c2C)c1	Giardia FBPA inh 15.8µM
COC(=O)[C@@]1(Cc2ccc(F)cc2)[C@@H]2C(=CC(=O)[C@H]2CC(=O)C(=O)N(C)C)CN1C(=O)c1ccccc1	none (no result: Pf growth 96h, Sm TGR block, Pf growth 48h, HCMV antiviral)
O=C(COc1ccc(-c2nnc(N3CCCCC3)c3ccccc23)cc1)N1CCCCC1	Pf growth 96h 8.28µM, Pf growth 48h 11.7µM
CC(C)CC1NC(=S)N(Cc2ccccc2)C1=O (centres undefined)	Pf growth 96h 9.3µM, Pf growth 48h inconclusive, HCMV antiviral -100
Cc1ccc2c(CC(=O)NCCc3ccc(S(N)(=O)=O)cc3)coc2c1	none
O=Cc1c(Cl)nc2ccccn2c1=O	Sm TGR block inconclusive
CCCN1C(=O)c2ccccc2NC1c1ccc(OC)cc1O (centres undefined)	Pf growth 48h inconclusive, HCMV antiviral -91.4 (no result: Pf growth 96h)
Cn1c(=O)n(CC(=O)N2CCN(c3nnc(-c4ccccc4)c4ccccc34)CC2)c2ccccc21	Pf growth 96h 13.1µM, HCMV antiviral inconclusive
Cc1ccc(-n2c(SCC(=O)NC3CCS(=O)(=O)C3)nc3ccccc3c2=O)cc1 (centres undefined)	none
COc1ccccc1-c1csc(C(O)c2ccccc2)n1 (centres undefined)	none (no result: Pf growth 96h, Sm TGR block, Pf growth 48h, Giardia FBPA inh)
CC(COc1cccc2ccccc12)CN1CCN(C)CC1 (centres undefined)	Pf growth 96h inconclusive, Sm TGR block 25.1µM, Pf growth 48h inconclusive
CN(C)C(=O)COC(=O)Cc1ccc(OC(=O)c2ccc(N=C(N)N)cc2)cc1	Pf growth 96h inconclusive (no result: Sm TGR block, Giardia FBPA inh, HCMV antiviral)
CCn1nc(C)c(NC(=O)CCCSc2nc(-c3ccco3)cc(C(F)(F)F)n2)c1C	Sm TGR block 50µM, Pf growth 48h inconclusive
O=C(Nc1ccccc1C(=O)N1CCCCC1)c1cc(F)c(F)cc1Cl	none (no result: Giardia FBPA inh)
CC1CCN(S(=O)(=O)c2ccc(C(=O)NCc3ccco3)cc2)CC1	Pf growth 48h 2.1µM
COC(=O)N/N=C/c1cc(Br)ccc1O	Pf growth 96h inconclusive
CCCCC(CCC(=O)O)(C(=O)OCC)c1csc(Nc2ccc(OCC)cc2)n1 (centres undefined)	Pf growth 96h inconclusive, Sm TGR block 50µM
CCC(CO)NC(=O)C(=O)Nc1c2c(nn1-c1ccc(F)cc1)CSC2 (centres undefined)	none (no result: Pf growth 96h, Pf growth 48h, Giardia FBPA inh)
NC(=O)NC(=O)C(c1ccccc1)N1CCN(S(=O)(=O)Cc2ccccc2)CC1 (centres undefined)	HCMV antiviral -87.6 (no result: Giardia FBPA inh)
COc1ccc(CC(=O)Nc2ccc3c(c2)OCO3)cc1S(=O)(=O)N1CCOCC1	none
CCOC(=O)c1c(NC(=O)COc2cccc3c2CCN(C)C3=O)sc2c1CCC2	Pf growth 96h 13µM, Sm TGR block inconclusive, Pf growth 48h inconclusive, HCMV antiviral -63
CC/C(=N/OC(=O)c1cccc(C)c1)C(=O)c1cccs1	Pf growth 96h inconclusive
CCC/C(=N\NC(=O)C1CC1)c1ccccc1	none (no result: Pf growth 96h, Sm TGR block, Pf growth 48h, Giardia FBPA inh)
CC(=O)C(Cc1ccc(Cl)nc1)(Cc1ccc(Cl)nc1)C(C)=O	none
COc1ccc(OCc2cc(C(=O)NC3CCOC(C)(C)C3)no2)c2ccccc12 (centres undefined)	Pf growth 96h 1.17µM, Pf growth 48h 9.28µM (no result: Giardia FBPA inh)
CC1=CC(C)(C)N2C(=O)C3(C(C#N)=C(N)OC4=C3C(=O)CC(C)(C)C4)c3cc(C)cc1c32 (centres undefined)	Pf growth 96h 13µM (no result: Pf growth 48h)
Cc1ccccc1CNC(=O)C(C)n1nc(C)n2c(cc3occc32)c1=O (centres undefined)	none (no result: Pf growth 96h, Pf growth 48h, Giardia FBPA inh)
CCN1CCN(CCCN(Cc2cccs2)C(=S)Nc2ccccc2C)CC1	none
CC(C)N(CC(O)c1cccc([N+](=O)[O-])c1)C(C)C (centres undefined)	Pf growth 48h inconclusive
CCNC(=O)NC(=O)C(C)OC(=O)c1c(C)nn(Cc2ccccc2)c1Cl (centres undefined)	Pf growth 96h inconclusive, Pf growth 48h 13µM
CC(C)(Oc1ccc(C2CCCc3ccccc32)cc1)C(=O)O (centres undefined)	none (no result: Sm TGR block, Giardia FBPA inh, HCMV antiviral)
CCOC(=O)COc1ccc2ccccc2c1/C=C/[N+](=O)[O-]	Sm TGR block inconclusive, Pf growth 48h inconclusive, HCMV antiviral -98.7
Cc1ccc(Cn2c(CNS(=O)(=O)c3cccc([N+](=O)[O-])c3)nc3cccnc32)cc1	none (no result: Pf growth 96h, Pf growth 48h, Giardia FBPA inh)
